Inconclusive results are not listed. The source made the active and inactive calls. Unless noted, calls follow the shape of the dose curve; as a rule, active = well fitted curve in the direction sought with a large enough effect; inconclusive = small, poorly fitted or top-dose-only effect, or another doubt; inactive = no such curve, though single readings can be large; an effect the other way counts as inactive or inconclusive.
Tests used:
[1] = AP1 Signaling Pathway (AID 357; active = well fitted curve in either direction with a large enough effect, not every such curve was filed as active;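 also: ME-180 reporter cells stimulated with EGF at its EC50 level; % is scaled to controls: 0 for no effect and ±100 for the full control effect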); settings: ME-180 AP-1-bla reporter, EGF-induced, beta-lactamase ratio, 5 h; at 17.2 µM (top of the series) unless noted
How it was run: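 Beta-lactamase reporter under AP-1 response element, ME-180 background. Stimulus: EC50 EGF. Compound exposure 5 h, 37 °C. Detection: CCF4, 2.5 h RT, 460/530 nm. Values: AC50 from titration.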

[2] = biological target: Glucocorticoid receptor (Homo sapiens) (UniProt P04150); experiment: GR-GFP Redistribution (AID 450;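 active = compounds whose dose series gives a full or clear partial fitted curve of increased nuclear translocation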; also: potency is read from the fitted curve at half-maximal effect)
[3] = biological target: Cytochrome P450 1A2 (Homo sapiens) (UniProt P05177); experiment: p450-cyp1a2 (AID 410; calls by dose curve; also: potency is read from the fitted curve at half-maximal effect;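 as to activity change, negative = inhibition: -100% = full effect of reference inhibitor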)
How it was run: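 20nM CYP1A2, 100uM Luciferin-ME (=Km), 100mM KPO4; cpd 10 min RT; +NADPH regen, 60 min RT; stop/detect 20 min; luminescence. Normalized to furafylline 57 uM = full inhibition.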

[4] = NFAT Signaling Pathway (AID 444; active = well fitted curve in either direction with a large enough effect, not every such curve was filed as active;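 also: carbachol stimulus at about its EC50 of 1 µM final; % is scaled to controls: 0 for no effect and ±100 for the full control effect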); settings: Jurkat NFAT-bla M1, carbachol, beta-lactamase ratio, 5 h; at 17.2 µM (top of the series) unless noted
How it was run: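 Jurkat cells carrying an NFAT-driven β-lactamase reporter and co-transfected muscarinic M1 receptor were treated with compound plus carbachol (1 uM final, an EC50 level) for 5 h at 37 °C. CCF4 loading followed for 1 h at RT; 460/530 nm ratio gave %activity.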

[5] = biological target: Glucocorticoid receptor (Homo sapiens) (UniProt P04150); experiment: GR-EFC Redistribution (AID 451; calls by dose curve; also: potency is read from the fitted curve at half-maximal effect); settings: CHO-K1 GR-EFC translocation, beta-gal luminescence, 2 h
How it was run: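 CHO-K1 cells stably expressing nuclear-localized β-gal enzyme acceptor and GR fused C-terminally to the enzyme donor fragment; ligand-driven nuclear translocation restores β-gal by complementation. Compounds titrated up to 46 uM final, 2 h at 37 °C; luminescence read.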

[6] = biological target: Mitogen-activated protein kinase 10 (Mus musculus) (UniProt Q61831); experiment: JNK3 AlphaScreen Assay (AID 530; active = well fitted curve in either direction with a large enough effect, not every such curve was filed as active;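 also: kinase came from lysate of stimulated human HepG2 cells; signal reports phosphorylation of biotinylated GST-cJun 1-79 at Ser73 with 10 µM ATP; % is scaled to controls: 0 for no effect and ±100 for the full control effect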)
How it was run: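 Biotinylated GST-cJun(1-79) served as substrate for JNK3 in HepG2 lysates stimulated with IL-1beta and TNF-alpha. ATP was 10 uM final, pH 7.6. Ser73 phosphorylation was quantified by AlphaScreen (680 nm excitation).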

[7] = biological target: 3',5'-cyclic-AMP phosphodiesterase 4B (Homo sapiens) (UniProt Q07343); experiment: qHTS Assay for Inhibitors of PDE-IV (AID 607; active = well fitted activation curve with a large enough effect in the main read-out, with a control signal flat, not every such curve was filed as active; also: % of control where 0% means no effect)
How it was run: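 Live HEK293 cells with a modified cyclic nucleotide-gated (CNG) channel report intracellular cAMP via membrane-potential dye fluorescence (ex 535/em 590 nm). Endogenous PDE-IV was targeted. Compounds were tested at up to 22.9 uM final; RO 20-1724 100 uM served as control.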

[8] = biological target: Cytochrome P450 3A4 (Homo sapiens) (UniProt P08684); experiment: qHTS Assay for Activators of Cytochrome P450 3A4 (AID 885); also: nearly all actives have a fitted effect of over 65% in size
How it was run: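 Using 20nM recombinant human CYP3A4 in potassium phosphate (200mM), substrate Luciferin-PPXE at 25uM, luminescent luciferin detection followed a 60-min RT NADPH reaction; data scaled to 57 uM ketoconazole.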

[9] = qHTS Assay for Identification of Small Molecule Agonists for Thrombopoietin (TPO) Signaling Pathway (AID 917); also: % is scaled to controls: 0 for no effect and ±100 for the full control effect
How it was run: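 Cell-based luciferase reporter screen. Mouse Ba/F3 line stably expressing human TPO receptor; IL-3 removed overnight before plating. Co-treatment with compound and EC50 TPO (26 pM), 24 hrs at 37 C, then luminescence.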

[10] = biological target: Muscarinic acetylcholine receptor M1 (Rattus norvegicus) (UniProt P08482); experiment: qHTS Assay for Antagonists of Acetylcholine Muscarinic M1 Receptor: Measurement of IP-One Response (AID 944); also: nearly all actives have a fitted effect of over 75% in size
How it was run: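 Read-out: HTRF competition between d2-IP1 and Eu-cryptate anti-IP1 antibody, emission 620 and 665 nm. Stimulus was carbachol, EC80 (200 nM), for 30 min in M1-CHO cells (rat receptor), after 10 min compound pre-treatment.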

[11] = biological target: Pyruvate kinase (Leishmania mexicana) (UniProt Q27686); experiment: qHTS Validation Assay for Inhibitors of Leishmania Mexicana Pyruvate Kinase (AID 945);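 also: 0% = DMSO only neutral control wells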
How it was run: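 LmPYK E451W 0.2 nM; 0.5 mM PEP, 0.1 mM ADP, 7 mM MgCl2, 50 mM KCl, imidazole pH 7.2, 0.01% Tween 20, 0.05% BSA; 1 h RT; PKLight luminescence; DMSO-normalized.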

[12] = biological target: Pyruvate kinase PKM (Homo sapiens) (UniProt P14618); experiment: qHTS Assay for Activators of Human Muscle Pyruvate Kinase (AID 954; active = well fitted curve in the direction sought with a large enough effect, not every such curve was filed as active;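 also: 0% = uninhibited enzyme and -100% = no enzyme or full thiadiazolimine inhibition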)
How it was run: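 Screening used highly purified human pyruvate kinase M2 under submaximal activity, with PEP at its Km and ADP below Km. After an hour at room temperature, ATP was read by luciferase luminescence.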

[13] = biological target: Alpha-galactosidase A (Homo sapiens) (UniProt P06280); experiment: Counterscreen for Glucocerebrosidase Inhibitors: qHTS Assay for Human alpha-Galactosidase at pH 4.5 (AID 992); also: 0% is about no effect
How it was run: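 Each compound is preincubated briefly with 2 nM enzyme before substrate addition (80 uM); plates then sit 20 min at ambient temperature, are quenched with 1M NaOH/1M glycine, and read fluorometrically.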

[14] = biological target: alpha-glucosidase (Oryza sativa, rice) (UniProt Q653V4); experiment: Counterscreen for Glucocerebrosidase Inhibitors: qHTS Assay for Rice alpha-Glucosidase at pH 5.0 (AID 997);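 also: 0% = full activity with enzyme and -100% = basal without enzyme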
How it was run: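 Endpoint fluorogenic assay at pH 5.0: compounds (0.7 nM to 77 uM) titrated against 4 nM rice enzyme and 400 uM 4-MU-alpha-glucoside for 20 min at room temperature; NaOH/glycine stop, read ex 365/em 440 nm, Hill-fitted AC50.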

[15] = biological target: Tumor susceptibility gene 101 protein (Homo sapiens) (UniProt Q99816); experiment: qHTS Assay for Iinhibitors of HIV-1 Budding by Blocking the Interaction of PTAP/TSG101: Hit Validation (AID 651600); also: potency is read from the fitted curve at half-maximal effect; nearly all actives have a fitted effect of over 70% in size
How it was run: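 Compounds are added to the Tsg101 binding domain (10 uM final) in pH 7.5 HEPES buffer. FITC-PTAP peptide follows at 50 nM final. After 20 min at r.t., polarized FITC emission is measured.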

[16] = Stat Signaling Pathway (AID 446; active = well fitted curve in either direction with a large enough effect, not every such curve was filed as active); settings: ME-180 (cervical carcinoma) SIE beta-lactamase reporter, IL-6 stimulated, 5 h; at 17.2 µM (top of the series) unless noted
How it was run: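 Overnight-plated ME-180 cells bearing a STAT Inducible Element beta-lactamase reporter; 5 h co-exposure to compound and 40 pM IL-6; values normalized to 300 pM IL-6 and 125 nM JAK inhibitor controls.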

[17] = biological target: Guanine nucleotide-binding protein G(i) subunit alpha-1 (Homo sapiens) (UniProt P63096); experiment: qHTS Assay for Inhibitors of RGS12 GoLoco Motif Activity (Green Fluorophore) (AID 879);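 also: 0% = labeled peptide with Gαi1 and full inhibition = labeled peptide alone without protein; negative values mean loss of peptide binding seen as reduced polarization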
How it was run: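 A drop in FITC polarization marked displacement of the FITC-tagged RGS12 GoLoco peptide (10 nM) from Gαi1 (50 nM). Compounds were incubated 10 min at room temperature in Tris pH 7.5 buffer containing 150 mM NaCl, 0.1 mM GDP and 0.05% NP40; unlabeled peptide titration served as control.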

[18] = biological target: Cytochrome P450 2C9 (Homo sapiens) (UniProt P11712); experiment: qHTS Assay for Inhibitors and Substrates of Cytochrome P450 2C9 (AID 883); also: potency is read from the fitted curve at half-maximal effect; nearly all actives have a fitted effect of over 60% in size
How it was run: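 Human CYP2C9 (10nM) hydroxylated Luciferin-H (100uM, at its KM) to luciferin in 25mM KPO4. Compound was preincubated 10 min at 37C, then NADPH regeneration started a 60 min reaction at 37C. Luminescence was read after detection reagent, normalized to 57uM sulphaphenazole.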

[19] = biological target: Cytochrome P450 3A4 (Homo sapiens) (UniProt P08684); experiment: qHTS Assay for Inhibitors and Substrates of Cytochrome P450 3A4 (AID 884); also: potency is read from the fitted curve at half-maximal effect; nearly all actives have a fitted effect of over 50% in size
How it was run: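 Luminescent readout of luciferin produced by CYP3A4 (20 nM) dealkylation of Luciferin-PPXE, 25 uM (its KM). NADPH-driven reaction ran 60 min at RT after 10 min compound preincubation; data scaled to 57 uM ketoconazole as 100% inhibition.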

[20] = qHTS Assay for Identification of Small Molecule Antagonists for NFkB Signaling Pathway (AID 895; active = well fitted inhibition curve with a large enough effect in the signal ratio, with a control signal flat, not every such curve was filed as active; the % refers to the signal ratio; also: potency is read from the fitted curve at half-maximal effect)
How it was run: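 NFkB-bla ME-180 cervical carcinoma cells with beta-lactamase reporter under NFkB response element; compounds added, then TNF alpha at 10 pM final (EC50), 5 h at 37 C. LiveBLAzer substrate 2 h, room temperature; emission 460/530 nm at 405 nm excitation.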

[21] = biological target: Cytochrome P450 2C19 (Homo sapiens) (UniProt P33261); experiment: qHTS Assay for Inhibitors and Substrates of Cytochrome P450 2C19 (AID 899); also: potency is read from the fitted curve at half-maximal effect; nearly all actives have a fitted effect of over 60% in size
How it was run: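 Human CYP2C19 (5nM) with Luciferin-H EGE at 10uM (its KM) in 50mM KPO4 was preincubated with compound for 10 min at 37C. NADPH regeneration started a 60 min 37C reaction. Luciferin was read by luminescence, normalized to 57uM ketoconazole.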

[22] = biological target: Pyruvate kinase PKM (Homo sapiens) (UniProt P14618); experiment: qHTS Assay for Inhibitors of Human Muscle Pyruvate Kinase (AID 958)
How it was run: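 Luminescence from a luciferase ATP-detection/stop reagent reported PKM2 activity. Reactions contained 0.1 nM purified human enzyme, 0.5 mM PEP, 0.1 mM ADP and 7 mM MgCl2 at pH 7.2, run 1 h at RT.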

Pyruvate kinase PKM (Homo sapiens), sequence (P14618 whole entry, looked up): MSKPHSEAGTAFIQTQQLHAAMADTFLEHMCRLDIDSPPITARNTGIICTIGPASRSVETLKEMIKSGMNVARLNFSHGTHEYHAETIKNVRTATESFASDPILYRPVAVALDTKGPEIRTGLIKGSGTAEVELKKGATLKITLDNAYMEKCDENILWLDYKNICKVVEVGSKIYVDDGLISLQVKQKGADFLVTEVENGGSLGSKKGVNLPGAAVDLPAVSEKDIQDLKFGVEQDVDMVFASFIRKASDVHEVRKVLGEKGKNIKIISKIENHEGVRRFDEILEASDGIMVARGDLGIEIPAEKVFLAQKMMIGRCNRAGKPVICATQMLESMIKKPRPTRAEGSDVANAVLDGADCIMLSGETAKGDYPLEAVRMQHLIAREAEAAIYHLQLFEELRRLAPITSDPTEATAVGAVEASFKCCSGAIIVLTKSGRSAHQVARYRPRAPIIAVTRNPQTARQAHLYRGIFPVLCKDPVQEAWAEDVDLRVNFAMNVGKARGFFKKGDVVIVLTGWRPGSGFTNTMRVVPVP
Cytochrome P450 1A2 (Homo sapiens), sequence (P05177 whole entry, looked up): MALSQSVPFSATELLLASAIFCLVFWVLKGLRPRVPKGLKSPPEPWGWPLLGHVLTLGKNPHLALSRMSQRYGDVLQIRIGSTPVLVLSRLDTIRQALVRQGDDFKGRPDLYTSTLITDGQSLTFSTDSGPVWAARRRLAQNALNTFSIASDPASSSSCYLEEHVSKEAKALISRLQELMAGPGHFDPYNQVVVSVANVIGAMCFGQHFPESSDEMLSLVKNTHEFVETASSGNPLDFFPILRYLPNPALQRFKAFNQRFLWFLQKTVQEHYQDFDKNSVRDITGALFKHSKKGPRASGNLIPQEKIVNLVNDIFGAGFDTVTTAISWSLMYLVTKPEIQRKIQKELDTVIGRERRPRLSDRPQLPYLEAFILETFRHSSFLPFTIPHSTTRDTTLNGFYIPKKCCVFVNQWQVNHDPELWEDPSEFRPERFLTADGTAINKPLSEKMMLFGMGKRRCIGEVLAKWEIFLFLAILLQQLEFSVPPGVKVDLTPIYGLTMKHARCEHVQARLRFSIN
Alpha-galactosidase A (Homo sapiens), sequence (P06280 whole entry, looked up): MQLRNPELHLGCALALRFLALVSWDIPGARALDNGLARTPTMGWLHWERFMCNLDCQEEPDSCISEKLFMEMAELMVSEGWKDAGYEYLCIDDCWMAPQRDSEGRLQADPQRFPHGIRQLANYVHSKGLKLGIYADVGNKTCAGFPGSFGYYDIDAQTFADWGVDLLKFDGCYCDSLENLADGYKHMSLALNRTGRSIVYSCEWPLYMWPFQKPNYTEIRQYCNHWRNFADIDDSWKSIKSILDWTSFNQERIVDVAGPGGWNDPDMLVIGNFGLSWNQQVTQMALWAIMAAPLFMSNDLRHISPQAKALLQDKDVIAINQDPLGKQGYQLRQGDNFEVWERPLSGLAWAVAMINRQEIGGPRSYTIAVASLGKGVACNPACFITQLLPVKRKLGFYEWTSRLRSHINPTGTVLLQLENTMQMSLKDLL
Cytochrome P450 3A4 (Homo sapiens), sequence (P08684 whole entry, looked up): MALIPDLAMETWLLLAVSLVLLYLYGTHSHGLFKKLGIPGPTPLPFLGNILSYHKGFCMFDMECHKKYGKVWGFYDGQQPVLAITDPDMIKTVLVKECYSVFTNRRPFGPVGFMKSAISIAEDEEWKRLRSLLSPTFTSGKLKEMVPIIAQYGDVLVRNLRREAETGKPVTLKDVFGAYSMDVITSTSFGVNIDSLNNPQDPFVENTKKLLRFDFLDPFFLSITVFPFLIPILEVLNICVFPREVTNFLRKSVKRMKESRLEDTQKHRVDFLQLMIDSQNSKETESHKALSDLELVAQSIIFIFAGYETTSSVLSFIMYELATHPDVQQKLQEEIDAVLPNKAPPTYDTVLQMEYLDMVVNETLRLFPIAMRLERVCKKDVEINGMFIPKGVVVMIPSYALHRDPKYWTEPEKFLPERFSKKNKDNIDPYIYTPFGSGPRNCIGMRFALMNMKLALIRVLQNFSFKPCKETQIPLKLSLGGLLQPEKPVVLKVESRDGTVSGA
3',5'-cyclic-AMP phosphodiesterase 4B (Homo sapiens), sequence (Q07343 whole entry, looked up): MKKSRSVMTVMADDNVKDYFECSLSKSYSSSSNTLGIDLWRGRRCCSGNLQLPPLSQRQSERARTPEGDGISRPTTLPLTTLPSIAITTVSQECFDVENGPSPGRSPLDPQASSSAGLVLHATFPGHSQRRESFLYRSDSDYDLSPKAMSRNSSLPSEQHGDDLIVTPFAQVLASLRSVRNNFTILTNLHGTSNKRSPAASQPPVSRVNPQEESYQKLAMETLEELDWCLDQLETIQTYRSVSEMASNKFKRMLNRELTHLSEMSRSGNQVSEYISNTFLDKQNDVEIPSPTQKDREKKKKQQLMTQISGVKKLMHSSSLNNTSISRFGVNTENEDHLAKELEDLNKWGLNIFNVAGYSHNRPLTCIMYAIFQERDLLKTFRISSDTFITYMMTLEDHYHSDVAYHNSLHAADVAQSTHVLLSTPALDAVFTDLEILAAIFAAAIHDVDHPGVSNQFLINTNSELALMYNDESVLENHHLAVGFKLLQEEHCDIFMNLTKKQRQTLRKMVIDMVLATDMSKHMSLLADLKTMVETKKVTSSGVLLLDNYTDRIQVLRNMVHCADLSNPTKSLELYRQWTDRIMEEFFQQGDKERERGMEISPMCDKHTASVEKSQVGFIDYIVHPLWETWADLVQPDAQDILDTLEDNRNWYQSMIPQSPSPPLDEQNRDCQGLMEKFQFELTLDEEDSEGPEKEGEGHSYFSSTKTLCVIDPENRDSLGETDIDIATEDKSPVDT
Pyruvate kinase (Leishmania mexicana), sequence (Q27686 2-499 E452W): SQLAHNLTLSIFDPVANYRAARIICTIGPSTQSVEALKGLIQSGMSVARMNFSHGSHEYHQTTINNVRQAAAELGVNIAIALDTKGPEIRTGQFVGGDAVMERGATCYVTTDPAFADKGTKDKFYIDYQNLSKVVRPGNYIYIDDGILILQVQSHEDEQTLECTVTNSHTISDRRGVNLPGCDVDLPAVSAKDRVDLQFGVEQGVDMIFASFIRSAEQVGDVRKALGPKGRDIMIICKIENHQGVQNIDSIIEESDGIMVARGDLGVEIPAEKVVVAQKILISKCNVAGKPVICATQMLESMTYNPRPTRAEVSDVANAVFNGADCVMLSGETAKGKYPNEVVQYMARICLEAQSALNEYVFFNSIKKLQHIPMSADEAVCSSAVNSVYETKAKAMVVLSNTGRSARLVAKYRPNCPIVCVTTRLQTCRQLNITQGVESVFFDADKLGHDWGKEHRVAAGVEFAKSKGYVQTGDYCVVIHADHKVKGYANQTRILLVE
Glucocorticoid receptor (Homo sapiens), sequence (P04150 whole entry, looked up, the tested form may be a part): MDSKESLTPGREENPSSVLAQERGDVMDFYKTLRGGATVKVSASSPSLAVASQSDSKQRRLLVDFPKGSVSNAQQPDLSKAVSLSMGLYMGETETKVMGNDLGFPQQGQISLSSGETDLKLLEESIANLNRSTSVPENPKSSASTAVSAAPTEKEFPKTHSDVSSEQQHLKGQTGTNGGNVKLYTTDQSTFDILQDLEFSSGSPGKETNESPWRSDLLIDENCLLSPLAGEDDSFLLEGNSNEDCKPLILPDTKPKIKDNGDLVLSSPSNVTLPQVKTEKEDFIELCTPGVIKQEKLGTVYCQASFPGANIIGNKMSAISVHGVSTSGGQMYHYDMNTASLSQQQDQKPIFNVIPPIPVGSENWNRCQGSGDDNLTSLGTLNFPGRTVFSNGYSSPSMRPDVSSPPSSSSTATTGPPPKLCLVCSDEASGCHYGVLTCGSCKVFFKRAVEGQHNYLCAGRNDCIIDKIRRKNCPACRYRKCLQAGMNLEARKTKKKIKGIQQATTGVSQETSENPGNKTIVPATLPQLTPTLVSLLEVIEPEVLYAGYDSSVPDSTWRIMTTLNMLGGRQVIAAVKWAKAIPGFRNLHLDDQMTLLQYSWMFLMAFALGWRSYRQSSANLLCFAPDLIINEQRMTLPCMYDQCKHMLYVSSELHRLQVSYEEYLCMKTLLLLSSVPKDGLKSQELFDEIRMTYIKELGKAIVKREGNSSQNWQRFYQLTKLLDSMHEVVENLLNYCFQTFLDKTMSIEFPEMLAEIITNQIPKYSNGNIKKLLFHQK
Muscarinic acetylcholine receptor M1 (Rattus norvegicus), sequence (P08482 whole entry, looked up): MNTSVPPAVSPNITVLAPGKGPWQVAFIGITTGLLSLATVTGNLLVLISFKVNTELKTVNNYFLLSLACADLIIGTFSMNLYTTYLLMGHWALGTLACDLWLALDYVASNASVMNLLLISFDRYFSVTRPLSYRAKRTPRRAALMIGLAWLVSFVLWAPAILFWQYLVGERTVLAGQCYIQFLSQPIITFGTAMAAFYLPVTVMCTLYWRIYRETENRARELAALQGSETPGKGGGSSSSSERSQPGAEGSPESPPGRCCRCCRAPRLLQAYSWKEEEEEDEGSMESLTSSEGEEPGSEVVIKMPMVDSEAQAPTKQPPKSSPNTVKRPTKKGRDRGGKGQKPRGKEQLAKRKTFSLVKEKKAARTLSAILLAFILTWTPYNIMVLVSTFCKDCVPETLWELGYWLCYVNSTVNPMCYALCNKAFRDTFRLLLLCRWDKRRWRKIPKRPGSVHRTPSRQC
Guanine nucleotide-binding protein G(i) subunit alpha-1 (Homo sapiens), sequence (P63096 whole entry, looked up): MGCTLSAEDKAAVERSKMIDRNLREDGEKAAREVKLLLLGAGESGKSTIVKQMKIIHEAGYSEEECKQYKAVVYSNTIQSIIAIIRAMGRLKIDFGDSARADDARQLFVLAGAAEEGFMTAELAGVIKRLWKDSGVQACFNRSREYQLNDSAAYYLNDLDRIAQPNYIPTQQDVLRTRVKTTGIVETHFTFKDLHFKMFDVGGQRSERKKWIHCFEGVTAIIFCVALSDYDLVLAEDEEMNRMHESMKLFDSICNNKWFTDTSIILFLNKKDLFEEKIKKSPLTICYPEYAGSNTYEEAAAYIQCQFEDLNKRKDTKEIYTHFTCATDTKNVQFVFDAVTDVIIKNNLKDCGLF

Oc1ccccc1-c1nc(NCc2ccco2)c2ccccc2n1
inactive: activity change, negative = inhibition [1] 19.5% | Potency [2] > 20.6 µM

Cc1cc(C)n(CC(=O)N2c3ccccc3Sc3ccccc32)n1
inactive: activity change, negative = inhibition [1] -8.25% | Potency [2] > 20.6 µM

CCc1c2c(nc3c(C(C)C)cccc13)-c1cccc(=O)n1C2
active: Potency [3] 0.398 µM

N#CC1=C(SCC(=O)c2ccc(Br)cc2)NC2=C(C(=O)CCC2)C1c1ccco1 (stereo not drawn)
active: activity change, negative = inhibition [1] -81.5%
inactive: Potency [2] > 20.6 µM

CCCCC#Cc1nc(N)c2ncn([C@@H]3O[C@@H](C(=O)NCC)[C@H](O)[C@@H]3O)c2n1
inactive: Potency [3] | activity change, negative = inhibition [4] 15.6% [at 38 µM] | Potency [2] > 46 µM | Potency [5] > 46 µM | Potency [6] | Potency [7] | Potency [8] | Potency [9] | Potency [10] | Potency [11] | outcome [12] | outcome [13] | outcome [14]

CCN1CC=C2C(C#N)=C(N)C(C#N)(C#N)[C@H](c3cccc(OC)c3OC)[C@H]2C1
active: Potency [15] 29.1 µM
inactive: activity change, negative = inhibition [1] 9.63% | Potency [2] > 20.6 µM

C#CCN1C(C)=C(C(=O)OC)[C@@H](c2cccc([N+](=O)[O-])c2)C(C(=O)OCC)=C1C
active: Potency [3] 12.6 µM | Potency [18] 0.316 µM | Potency [19] 3.16 µM | Potency [20] 3.55 µM | Potency [21] 5.01 µM
inactive: activity, negative = inhibition [16] -3.77% [at 38 µM] | Potency [2] > 46 µM | Potency [5] > 46 µM | Potency [6] | Potency [7] | outcome [17] | Potency [8] | Potency [9] | Potency [11] | outcome [12] | outcome [13] | outcome [14]

CNC(=O)[C@@H]1O[C@@H](n2cnc3c(NCc4cccc(I)c4)ncnc32)[C@H](O)[C@@H]1O
inactive: Potency [3] | activity change, negative = inhibition [4] 9.56% [at 38 µM] | activity, negative = inhibition [16] -11.2% [at 38 µM] | Potency [2] > 46 µM | Potency [5] > 46 µM | Potency [7] | Potency [8] | Potency [9] | Potency [10] | Potency [11] | Potency [22] | outcome [13] | outcome [14]
